# From publication PMC8384837, “Expanding the binding specificity for RNA recognition by a PUF domain”
# Key:
# Assay in all cases: yeast three-hybrid, YBZ-1, SC-Leu-His + 0.5 mM 3-AT, 4 days
# Settings in all cases: tags: N-Gal4 AD-HA kept; label: inside an RPR1-promoter hybrid RNA with tandem MS2 sites; ssRNA
# PUM1 PUF domain R7-KGV = PUM1 PUF domain R7-KGV (Homo sapiens, UniProt Q14671 828-1176, S1079K;N1080G;E1083V)
# How it was run: (§1)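 Each repeat of the Pumilio-1 PUF domain was randomized at its three base-contacting residues, and these libraries were co-expressed from a centromeric plasmid with matching RNA elements in strain YBZ-1. After four days on SC-Leu (input) or SC-Leu-His + 0.5 mM 3-AT (selection), the repeat regions were PCR-amplified and Illumina-sequenced. The interaction score compares variant frequency between input and selection as a log change, computed in log2 with a pseudocount of 1 for absent variants.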
# PUM1 PUF domain R4-EHT = PUM1 PUF domain R4-EHT (Homo sapiens, UniProt Q14671 828-1176, N971E;Q975T)
# How it was run: as §1
# PUM1 PUF domain R5-RFN = PUM1 PUF domain R5-RFN (Homo sapiens, UniProt Q14671 828-1176, C1007R;R1008F;Q1011N)
# How it was run: as §1
# PUM1 PUF domain R5-GWY = PUM1 PUF domain R5-GWY (Homo sapiens, UniProt Q14671 828-1176, C1007G;R1008W;Q1011Y)
# How it was run: as §1
# PUM1 PUF domain R3-TWD = PUM1 PUF domain R3-TWD (Homo sapiens, UniProt Q14671 828-1176, C935T;R936W;Q939D)
# How it was run: as §1
# PUM1 PUF domain R3-WWS = PUM1 PUF domain R3-WWS (Homo sapiens, UniProt Q14671 828-1176, C935W;R936W;Q939S)
# How it was run: as §1
# PUM1 PUF domain R8-WFR = PUM1 PUF domain R8-WFR (Homo sapiens, UniProt Q14671 828-1176, N1122W;Y1123F;Q1126R)
# How it was run: as §1
# PUM1 PUF domain R1-NYV = PUM1 PUF domain R1-NYV (Homo sapiens, UniProt Q14671 828-1176, S863N;R864Y;Q867V)
# How it was run: as §1
# PUM1 PUF domain R8-HHP = PUM1 PUF domain R8-HHP (Homo sapiens, UniProt Q14671 828-1176, N1122H;Y1123H;Q1126P)
# How it was run: as §1
# PUM1 PUF domain R3-RSD = PUM1 PUF domain R3-RSD (Homo sapiens, UniProt Q14671 828-1176, C935R;R936S;Q939D)
# How it was run: as §1
# Chain of PUM1 PUF domain R3-WWS (Q14671 828-1176 C935W/R936W/Q939S): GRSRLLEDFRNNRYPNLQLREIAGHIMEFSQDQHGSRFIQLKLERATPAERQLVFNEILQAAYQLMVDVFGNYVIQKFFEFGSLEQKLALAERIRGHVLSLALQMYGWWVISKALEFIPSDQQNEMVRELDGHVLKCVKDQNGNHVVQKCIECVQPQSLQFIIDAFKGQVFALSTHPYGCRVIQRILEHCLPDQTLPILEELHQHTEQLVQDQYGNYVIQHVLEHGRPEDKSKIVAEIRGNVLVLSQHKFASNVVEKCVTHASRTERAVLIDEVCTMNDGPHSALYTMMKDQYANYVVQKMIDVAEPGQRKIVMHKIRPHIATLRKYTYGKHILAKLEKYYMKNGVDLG
# Chain of PUM1 PUF domain R5-RFN (Q14671 828-1176 C1007R/R1008F/Q1011N): as the sequence (Q14671 828-1176 C935W/R936W/Q939S) above, with W108C, W109R, S112Q, C180R, R181F, Q184N counted along it
# Chain of PUM1 PUF domain R8-WFR (Q14671 828-1176 N1122W/Y1123F/Q1126R): as the sequence (Q14671 828-1176 C935W/R936W/Q939S) above, with W108C, W109R, S112Q, N295W, Y296F, Q299R counted along it
# Chain of PUM1 PUF domain R3-RSD (Q14671 828-1176 C935R/R936S/Q939D): as the sequence (Q14671 828-1176 C935W/R936W/Q939S) above, with W108R, W109S, S112D counted along it
# Chain of PUM1 PUF domain R5-GWY (Q14671 828-1176 C1007G/R1008W/Q1011Y): as the sequence (Q14671 828-1176 C935W/R936W/Q939S) above, with W108C, W109R, S112Q, C180G, R181W, Q184Y counted along it
# Chain of PUM1 PUF domain R3-TWD (Q14671 828-1176 C935T/R936W/Q939D): as the sequence (Q14671 828-1176 C935W/R936W/Q939S) above, with W108T, S112D counted along it
# Chain of PUM1 PUF domain R8-HHP (Q14671 828-1176 N1122H/Y1123H/Q1126P): as the sequence (Q14671 828-1176 C935W/R936W/Q939S) above, with W108C, W109R, S112Q, N295H, Y296H, Q299P counted along it
# Chain of PUM1 PUF domain R7-KGV (Q14671 828-1176 S1079K/N1080G/E1083V): as the sequence (Q14671 828-1176 C935W/R936W/Q939S) above, with W108C, W109R, S112Q, S252K, N253G, E256V counted along it
# Chain of PUM1 PUF domain R1-NYV (Q14671 828-1176 S863N/R864Y/Q867V): as the sequence (Q14671 828-1176 C935W/R936W/Q939S) above, with S36N, R37Y, Q40V, W108C, W109R, S112Q counted along it
# Chain of PUM1 PUF domain R4-EHT (Q14671 828-1176 N971E/Q975T): as the sequence (Q14671 828-1176 C935W/R936W/Q939S) above, with W108C, W109R, S112Q, N144E, Q148T counted along it
sequence,measurement,setting,value
GGCUAGAACUAGUGGAUCCCCCGGCGCCCGGCGGCUCGAGCCCGGGUAAGUUUAAAUAGUCUGCAUGCCGCCGGGCGCCAUGCCUGCAGGUCGACUCUAGAAAACAUG,binding signal,PUM1 PUF domain R7-KGV,3.27 log2 enrichment (interaction score)
GGCUAGAACUAGUGGAUCCCCCGGCGCCCGGCGGCUCGAGCCCGGGUAAGUGUAUAUAGUCUGCAUGCCGCCGGGCGCCAUGCCUGCAGGUCGACUCUAGAAAACAUG,binding signal,PUM1 PUF domain R4-EHT,2.46 log2 enrichment (interaction score)
GGCUAGAACUAGUGGAUCCCCCGGCGCCCGGCGGCUCGAGCCCGGGUAAGUGUUAAUAGUCUGCAUGCCGCCGGGCGCCAUGCCUGCAGGUCGACUCUAGAAAACAUG,binding signal,PUM1 PUF domain R5-RFN,3.08 log2 enrichment (interaction score)
GGCUAGAACUAGUGGAUCCCCCGGCGCCCGGCGGCUCGAGCCCGGGUAAGUGUGAAUAGUCUGCAUGCCGCCGGGCGCCAUGCCUGCAGGUCGACUCUAGAAAACAUG,binding signal,PUM1 PUF domain R5-RFN,3.16 log2 enrichment (interaction score)
same,binding signal,PUM1 PUF domain R5-GWY,2.71 log2 enrichment (interaction score)
GGCUAGAACUAGUGGAUCCCCCGGCGCCCGGCGGCUCGAGCCCGGGUAAGUGUAAGUAGUCUGCAUGCCGCCGGGCGCCAUGCCUGCAGGUCGACUCUAGAAAACAUG,binding signal,PUM1 PUF domain R3-TWD,2.42 log2 enrichment (interaction score)
same,binding signal,PUM1 PUF domain R3-WWS,5.24 log2 enrichment (interaction score)
GGCUAGAACUAGUGGAUCCCCCGGCGCCCGGCGGCUCGAGCCCGGGUAAGUGUAAAUAGUCUGCAUGCCGCCGGGCGCCAUGCCUGCAGGUCGACUCUAGAAAACAUG,binding signal,PUM1 PUF domain R3-WWS,2.73 log2 enrichment (interaction score)
same,binding signal,PUM1 PUF domain R8-WFR,4.29 log2 enrichment (interaction score)
GGCUAGAACUAGUGGAUCCCCCGGCGCCCGGCGGCUCGAGCCCGGGUAAGUGUAAAUUGUCUGCAUGCCGCCGGGCGCCAUGCCUGCAGGUCGACUCUAGAAAACAUG,binding signal,PUM1 PUF domain R1-NYV,3.91 log2 enrichment (interaction score)
GGCUAGAACUAGUGGAUCCCCCGGCGCCCGGCGGCUCGAGCCCGGGUAAGCGUAAAUAGUCUGCAUGCCGCCGGGCGCCAUGCCUGCAGGUCGACUCUAGAAAACAUG,binding signal,PUM1 PUF domain R8-WFR,4.73 log2 enrichment (interaction score)
GGCUAGAACUAGUGGAUCCCCCGGCGCCCGGCGGCUCGAGCCCGGGUAAGGGUAAAUAGUCUGCAUGCCGCCGGGCGCCAUGCCUGCAGGUCGACUCUAGAAAACAUG,binding signal,PUM1 PUF domain R8-HHP,2.56 log2 enrichment (interaction score)
GGCUAGAACUAGUGGAUCCCCCGGCGCCCGGCGGCUCGAGCCCGGGUAAGUGUAAUUAGUCUGCAUGCCGCCGGGCGCCAUGCCUGCAGGUCGACUCUAGAAAACAUG,binding signal,PUM1 PUF domain R3-RSD,3.6 log2 enrichment (interaction score)
